Source: PubChem (National Center for Advancing Translational Sciences (NCATS))
Marburg entry inh = Marburg virus entry inhibition; hit rate 1.8% among 300,000; Potency, µM (titrated, usually from 37.8 µM), for inactives: at the highest dose activity change, negative = inhibition, usual class: inhibitors; Marburg virus pseudotyped entry inhibition, cell reporter; calls by dose curve; tested in HEK293 cells; also: potency is read from the fitted curve at half-maximal effect
FMDV inh = antivirals against foot and mouth disease virus. FMDV antiviral cell-based qHTS. Potency, µM (doses to about 57.9 µM), for the others: at the highest dose activity change, negative = inhibition, most hits filed as inhibitors. hit rate 1.2% among 410,000. AID 1159524; calls by dose curve; tested in HEK293T cells; also: read-out not given here; potency is read from the fitted curve at half-maximal effect; nearly all actives have a fitted effect of over 45% in size
Lassa entry inh = blocks Lassa virus binding to or entry into cells; Lassa virus pseudotype entry inhibition, cell reporter; Potency, µM (titrated, usually from 37.9 µM), for the others: top-dose activity change, negative = inhibition, hits mostly inhibitors; hit rate 1.2% among 300,000; calls by dose curve; tested in HEK293 cells; also: potency is read from the fitted curve at half-maximal effect; nearly all actives have a fitted effect of over 50% in size
HCMV antiviral = inhibitors of human cytomegalovirus. HFF cells, HCMV-luciferase reporter, 72 h; stronger effect = lower value. activity change, negative = inhibition, % at 57.5 µM. hit rate 4.5% among 410,000; in the data active = activity change below about -60%; inconclusive = no clear call, values can overlap the other calls; inactive = above about -39%
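HFF cells seeded 16 h at 37C, treated with compounds, infected with luciferase-reporter HCMV at MOI 1 PFU/cell; luciferase read at 72 h post infection, normalized to buffer-only and Salinomycin controls.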
HCV inhibitor = HCV inhibition. Huh7.5.1 HCVcc-Cre infection, luciferase reporter, 44 h. Potency, µM (top dose mostly 41.8 µM), without a hit: at the top dose activity change, negative = inhibition, actives largely listed as inhibitors. hit rate 3.4% among 340,000. AID 651820; active = well fitted inhibition curve with a large enough effect; inconclusive = small, poorly fitted or top-dose-only effect, or another doubt; inactive = no such curve, though single readings can be large or run the other way; also: potency is read from the fitted curve at half-maximal effect
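Infectious HCVcc-Cre (~0.5 moi) was added to cells just after compound, with cells seeded 4 h earlier at 1,000 per well. Luciferase activity after 44 h culture reported infection; substrate was incubated 15 min at room temperature before reading.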
Numbers without * were called inactive; u = inconclusive; x = not tested or not shown; [ ] = another dose, or the depositor's remark. Compounds with a hit are over-represented: about 7.9% of the library has one in this group of screens. % is scaled to controls: 0 for no effect and ±100 for the full control effect.

SMILES	Marburg entry inh	FMDV inh	Lassa entry inh	HCMV antiviral	HCV inhibitor
CCCc1nc(NCc2ccccc2)c(C#N)c2c1CCCC2	4%	-12%	9%	-30	9%
COc1cc(N=Nc2ccc(C)cc2S(N)(=O)=O)c(C)cc1N	-8%[46.1 µM]	45%	u	179	25µM*
CN(C(=O)c1cccc(NC(=O)Cc2ccc(NC(=O)C3CCCN(S(=O)(=O)c4cccc([N+](=O)[O-])c4)C3)cc2)c1)C1CCCCC1 (stereo not given)	x	0%	x	-9	u
COc1cccc2[nH]c3c(N4CCc5ccccc5C4)ncnc3c12	7%[46.1 µM]	u	u	x	11µM*
Cn1nccc1C(=O)Nc1sc2c(c1C#N)CCCC2	x	36%	x	61	-9%
CCOc1ccccc1NC(=O)Cn1c(=O)n(Cc2ccc(OC)cc2)c(=O)c2oc3ccccc3c21	x	-16%	13%[46.1 µM]	-8	x
COc1ccc2c(c1)c(C(=O)O)c(C)n2-c1ccc(Cl)cc1	x	-16%	x	-63*	2%
CC1CC(C)CN(C(=O)/C=C/c2ccc([N+](=O)[O-])s2)C1 (stereo not given)	x	u	x	-87*	u
CC(=O)Oc1ccc(N(C(C)=O)S(=O)(=O)c2cccs2)c2ccccc12	12µM*	16µM*	14%[14.3 µM]	-24	x
Cc1ccc2c(c1)C(c1ccc(F)cc1)N(C(=O)COc1ccc(Cl)cc1Cl)CC(=O)N2 (stereo not given)	u	u	u	-60*	x
O=C1CN(C(=O)COc2ccc(Cl)cc2Cl)C(c2ccc(F)cc2)c2cc(F)ccc2N1 (stereo not given)	u	-19%	u	17	x
COC(=O)C1=C(c2ccc(-c3ccccc3)c(F)c2)C[C@@H]2CC[C@H]1N2C(=O)N1CCCC1	x	-8%	x	-72*	2.8µM*
CO[C@H]1C=C2CCN(C)[C@H]2C2c3cc4c(cc3C(=O)O[C@@H]21)OCO4 (stereo not given in full)	x	12%	x	-63*	-2%
O=S(=O)(O)c1cc(O)c2c(O)c(N=Nc3cc(Cl)ccc3O)c(S(=O)(=O)O)cc2c1	u	13µM*	u	x	-21%
COc1ccc(N2C(=O)C3CCCN3C2c2ccccc2F)cc1 (stereo not given)	x	-2%	x	-3	7%
O=C(N/N=C/c1ccccc1)c1ccc(CN2C(=O)c3cccc4cccc2c34)cc1	14%	-15%	-1%	21	u
O=C(Nc1csc([N+](=O)[O-])c1)Nc1ccccc1Cl	u	-3%	-8%	-67*	-19%
CC1CN(C(=O)/C=C/c2ccccc2[N+](=O)[O-])CC(C)O1 (stereo not given)	0%[46.1 µM]	-2%	0%	u	0%
CSc1ncc(C(=O)Nc2ccccc2C(=O)c2ccccc2)c(C(F)(F)F)n1	x	-8%	u	0	x
CCCn1c(N2CCN(CC(=O)c3c[nH]c4ccccc34)CC2)nc2c1c(=O)[nH]c(=O)n2C	u	u	u	58	13µM*
CCOC(=O)N1CCC(Nc2c(N3CCN(c4cc(Cl)ccc4C)CC3)c(=O)c2=O)CC1	x	0%	x	u	10µM*
OC[C@@H]1CN(Cc2ccc(F)cc2)C[C@H](n2cnc3c(NCc4ccco4)ncnc32)O1	x	-24%	x	17	x
CC1CCN(c2ccc(-c3cccs3)nn2)CC1	x	7.9µM*	x	-66*	0%
CC(C)CCn1c(N2CCCC2)nc2c1c(=O)[nH]c(=O)n2C	x	-3%	x	81	-11%
CN1CC(=O)N(CC(=O)NCc2ccc3c(c2)OCO3)C1=O	7%	1%	21%	-102*	14%
SMILES	Marburg entry inh	FMDV inh	Lassa entry inh	HCMV antiviral	HCV inhibitor
CCN1CCc2c(C#N)c(NCc3ccccc3)nc(N(CC)CC)c2C1	u	u	15µM*	-14	u
Cc1cc(C2=NNC(=NC3CC3)SC2)c(C)n1-c1ccccc1F	0.13µM*	0.01µM*	0.13µM*	-97*	11µM*
CCc1cc2c(nc1CC)CCN(CC/C(C)=N/O[C@H](C)c1cn([C@H](CO)Cc3ccccc3)nn1)C2	-27%[14.2 µM]	x	x	x	x
CCOc1ccc(NC(=S)N(CCc2c(C)[nH]c3ccc(C)cc23)Cc2ccncc2)cc1	2.3µM*	4%	-9%	-29	u
O=C(Cn1c(=O)n(CC2CS2)c2ccccc21)N1CCCCCC1 (stereo not given)	3%[46.1 µM]	16%	11%	-70*	8%
Cc1c(C(=O)N(C)Cc2cccc(F)c2)oc2c(Cl)cccc12	u	7.1µM*	u	-29	-16%
COC(=O)C1=C(C(=O)OC)[C@@H]2N(Cc3ccccc3)c3ccccc3[C@@]23C[C@@H](C(=O)OC)N(C(=O)Nc2ccccc2F)C3=N1	-13%[14.2 µM]	x	x	x	x
Cc1n[nH]c(C)c1S(=O)(=O)N1CCCC(C(=O)Nc2ccc(Cl)cc2)C1 (stereo not given)	-27%[46.1 µM]	0%	-19%[46.1 µM]	u	x
CCN(CC)CCCN1C(=O)C(=O)/C(=C(\O)c2ccc(Cl)cc2)[C@@H]1c1ccccn1	16%	x	x	x	x
Cc1ccc(N2CCN(S(=O)(=O)c3cc(C(=O)Nc4cc(Cl)cc(Cl)c4)ccc3F)CC2C)cc1 (stereo not given)	x	u	u	-40	x
O=C1C2CCCN2C(c2ccccc2F)N1c1ccc(Cl)cc1 (stereo not given)	u	8%	-18%	-64*	3%
OC[C@@H]1CN(CCc2ccccc2)C[C@H](n2cnc3c(NCc4ccc(F)cc4)ncnc32)O1	x	0%	x	-66*	x
COc1ccc(C(C)C(=O)c2ccc(O)cc2O)cc1 (stereo not given)	x	0%	x	x	x
CCc1ccc(Oc2nnnn2-c2ccc(C(N)=O)cc2)cc1	x	0%	x	u	-1%
CCn1c(SCC(=O)Nc2nc3ccc(OC)cc3s2)nc2c1c(=O)n(C)c(=O)n2C	u	u	-42%	7	4µM*
CCCn1c(SCC(=O)Nc2nc(-c3ccc(OC)cc3)cs2)nc2c1c(=O)n(C)c(=O)n2C	u	u	4%	20	22%
Cc1cccc(Nc2nnc(SCC(=O)NC(=O)Nc3ccc4c(c3)OCCO4)s2)c1	u	-4%	u	-96*	2%
O=C(c1ccc(Cl)cc1)N1CCN(c2ccnc3cc(Cl)ccc23)CC1	u	28µM*	u	u	u
O=C1CCCC2=C1[C@H]1O[C@](c3ccsc3)(Cc3c1ccc1ccccc31)O2	-14%[14.2 µM]	x	x	x	x
Clc1ccc(-c2cccs2)nn1	u	0%	u	-27	15%
CCOc1ccc(-n2c(C)c(C(C)=O)c3cc(O)ccc32)cc1	x	-7%	x	-62*	8%
CC(C)(C)C(=O)Nc1sc2c(c1-c1nc3ccccc3[nH]1)CCCC2	u	-6%	4%	-107*	u
Cc1ccccc1Cn1c(CN2CCN(c3cc(Cl)ccc3C)CC2)nc2c1c(=O)[nH]c(=O)n2C	4%[46.1 µM]	u	5%[46.1 µM]	-27	x
C[C@@](N)(C(=O)O)c1ccc(P(=O)(O)O)cc1	x	0%	x	x	x
